Experimental data from PubChem BioAssay (NCATS).
Where “and” joins values, the source holds several entries; their conditions need not be identical. Identical values can stand only once. Inconclusive results are not listed. Calls of active or inactive are those of the source. Calls come from the whole dose curve.

Test: qHTS Assay for Lipid Storage Modulators (AID 1519); for activity change, negative = inhibition: % is set by controls: 0 for no effect and ±100 for the full control effect
Conditions: Drosophila S3 cells, BODIPY lipid droplet/cell ratio, laser cytometry; at 57.5 µM (top of the series); cells loaded with oleic acid
In short: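 Cells seeded at 5,000 per well were treated with compounds over a concentration series and loaded with oleic acid (400 uM, as added). Lipid droplet fluorescence (488 nm excitation, 500-530 nm channel) was read by laser-scanning cytometry and normalized to 20 uM Triacsin C.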

SMILES | activity change, negative = inhibition
CCc1cc(C(N)=S)ccn1 | 6.15% (inactive)
CC(=O)[C@H]1CC[C@H]2[C@@H]3CCC4=CC(=O)CC[C@]4(C)[C@H]3CC[C@]12C | 1.11% (inactive)
CN(Cc1cc(Br)cc(Br)c1N)C1CCCCC1 | -8.74% (inactive)
CC1=NN(c2ccccc2)C(=O)C1 | 5.32% (inactive)
Nc1nc(=S)c2[nH]cnc2[nH]1 | 8.45% (inactive)
Cc1nnc(NS(=O)(=O)c2ccc(N)cc2)s1 | 7.74% (inactive)
CCn1cc(C(=O)O)c(=O)c2cc(F)c(N3CCNCC3)nc21 | 8.65% (inactive)
NC(=O)c1cccc(N)c1 | 7.95% (inactive)
CC(C)(C)NC(=O)[C@H]1CC[C@H]2[C@@H]3CC[C@H]4NC(=O)C=C[C@]4(C)[C@H]3CC[C@]12C | -0.33% (inactive)
COc1c(N2CCNC(C)C2)c(F)cc2c(=O)c(C(=O)O)cn(C3CC3)c12 (stereo unspecified) | 6.55% (inactive)
O=C(N[C@H](CO)[C@H](O)c1ccc([N+](=O)[O-])cc1)C(Cl)Cl | 4.84% (inactive)
COc1cnc(NS(=O)(=O)c2ccc(N)cc2)nc1 | 4.6% (inactive)
N=C(N)c1ccc(OCCCCCOc2ccc(C(=N)N)cc2)cc1 | 3.95% (inactive)
O=C(O)c1cccnc1 | 5.73% (inactive)
COc1cc(NS(=O)(=O)c2ccc(N)cc2)nc(OC)n1 | 14.8% (inactive)
Nc1ccc(S(=O)(=O)Nc2ccccn2)cc1 | 8.46% (inactive)
Cc1cccc(Nc2ccncc2S(=O)(=O)NC(=O)NC(C)C)c1 | 6.92% (inactive)
CC(C)(Sc1cc(C(C)(C)C)c(O)c(C(C)(C)C)c1)Sc1cc(C(C)(C)C)c(O)c(C(C)(C)C)c1 | 6.58% (inactive)
CCn1cc(C(=O)O)c(=O)c2cc(F)c(N3CCNCC3)cc21 | 8.94% (inactive)
Nc1nc(N)c2nc(CNc3ccc(C(=O)NC(CCC(=O)O)C(=O)O)cc3)cnc2n1 (stereo unspecified) | 6.58% (inactive) and 1.3% (inactive)
Cc1ncc([N+](=O)[O-])n1CCO | 8.03% (inactive)
Cc1cc(NS(=O)(=O)c2ccc(N)cc2)no1 | 10.1% (inactive)

Same assay, conditions: Drosophila S3 cells, BODIPY lipid droplet/cell ratio, laser cytometry; measured here: cell count channel max response; cells loaded with oleic acid

SMILES | max response
CCc1cc(C(N)=S)ccn1 | -9.37% and 8.92%
CC(=O)[C@H]1CC[C@H]2[C@@H]3CCC4=CC(=O)CC[C@]4(C)[C@H]3CC[C@]12C | -15.2%
CN(Cc1cc(Br)cc(Br)c1N)C1CCCCC1 | -7.97%
COc1ncnc(NS(=O)(=O)c2ccc(N)cc2)c1OC | -20.8%
CC1=NN(c2ccccc2)C(=O)C1 | 16.1%
Nc1nc(=S)c2[nH]cnc2[nH]1 | 14.3%
Cc1nnc(NS(=O)(=O)c2ccc(N)cc2)s1 | -3.37% and -1.8%
NNC(=O)c1ccncc1 | -8.98%
CCn1cc(C(=O)O)c(=O)c2cc(F)c(N3CCNCC3)nc21 | 9.91% and 14.4%
NC(=O)c1cccc(N)c1 | 35.3%
NC(N)=NC(N)=NCCc1ccccc1 | 4.96%
CC(C)(C)NC(=O)[C@H]1CC[C@H]2[C@@H]3CC[C@H]4NC(=O)C=C[C@]4(C)[C@H]3CC[C@]12C | -43.7%
COc1c(N2CCNC(C)C2)c(F)cc2c(=O)c(C(=O)O)cn(C3CC3)c12 (stereo unspecified) | 19.6%
O=C(N[C@H](CO)[C@H](O)c1ccc([N+](=O)[O-])cc1)C(Cl)Cl | -11.7%
COc1cnc(NS(=O)(=O)c2ccc(N)cc2)nc1 | -12.6% and 15.3%
N=C(N)c1ccc(OCCCCCOc2ccc(C(=N)N)cc2)cc1 | 3.1% and 6.27%
N[C@@H](Cc1ccc(O)c(O)c1)C(=O)O | -2.41%
O=C(O)c1cccnc1 | -11.4% and 15.3%
COc1ccc2cc3[n+](cc2c1OC)CCc1cc2c(cc1-3)OCO2 | -13.6%
COc1cc(NS(=O)(=O)c2ccc(N)cc2)nc(OC)n1 | -11.2% and 9.08%
Nc1ccc(S(=O)(=O)Nc2ccccn2)cc1 | -5.02% and 31.9%
Cc1cccc(Nc2ccncc2S(=O)(=O)NC(=O)NC(C)C)c1 | -3.68% and 16.7%
CC(C)(Sc1cc(C(C)(C)C)c(O)c(C(C)(C)C)c1)Sc1cc(C(C)(C)C)c(O)c(C(C)(C)C)c1 | 2.96% and 13.3%
CCn1cc(C(=O)O)c(=O)c2cc(F)c(N3CCNCC3)cc21 | -2.5% and 14.7%
Nc1nc(N)c2nc(CNc3ccc(C(=O)NC(CCC(=O)O)C(=O)O)cc3)cnc2n1 (stereo unspecified) | 6.78% and -3.02%
Cc1ncc([N+](=O)[O-])n1CCO | 17.2%
Cc1cc(NS(=O)(=O)c2ccc(N)cc2)no1 | 8.41% and 20.8%

Same assay, conditions: Drosophila S3 cells, BODIPY lipid droplet/cell ratio, laser cytometry; measured here: lipid channel max response; cells loaded with oleic acid

SMILES | max response
CCc1cc(C(N)=S)ccn1 | -12.5% and 21.6%
CC(=O)[C@H]1CC[C@H]2[C@@H]3CCC4=CC(=O)CC[C@]4(C)[C@H]3CC[C@]12C | -13.1%
CN(Cc1cc(Br)cc(Br)c1N)C1CCCCC1 | -15.4%
COc1ncnc(NS(=O)(=O)c2ccc(N)cc2)c1OC | -23.2%
CC1=NN(c2ccccc2)C(=O)C1 | 20.6%
Nc1nc(=S)c2[nH]cnc2[nH]1 | 28.9%
Cc1nnc(NS(=O)(=O)c2ccc(N)cc2)s1 | -7.15% and 7.76%
NNC(=O)c1ccncc1 | -8.54%
CCn1cc(C(=O)O)c(=O)c2cc(F)c(N3CCNCC3)nc21 | 12.7% and 27.2%
NC(=O)c1cccc(N)c1 | 59.1%
NC(N)=NC(N)=NCCc1ccccc1 | 5.89%
CC(C)(C)NC(=O)[C@H]1CC[C@H]2[C@@H]3CC[C@H]4NC(=O)C=C[C@]4(C)[C@H]3CC[C@]12C | -42.5%
COc1c(N2CCNC(C)C2)c(F)cc2c(=O)c(C(=O)O)cn(C3CC3)c12 (stereo unspecified) | 29.5%
O=C(N[C@H](CO)[C@H](O)c1ccc([N+](=O)[O-])cc1)C(Cl)Cl | -6.22%
COc1cnc(NS(=O)(=O)c2ccc(N)cc2)nc1 | -11.3% and 19.8%
N=C(N)c1ccc(OCCCCCOc2ccc(C(=N)N)cc2)cc1 | -0.0009% and 12.3%
N[C@@H](Cc1ccc(O)c(O)c1)C(=O)O | -4.9%
O=C(O)c1cccnc1 | -16.2% and 21.7%
COc1ccc2cc3[n+](cc2c1OC)CCc1cc2c(cc1-3)OCO2 | -12.8%
COc1cc(NS(=O)(=O)c2ccc(N)cc2)nc(OC)n1 | -12.8% and 25.1%
Nc1ccc(S(=O)(=O)Nc2ccccn2)cc1 | -4.54% and 46.5%
Cc1cccc(Nc2ccncc2S(=O)(=O)NC(=O)NC(C)C)c1 | -4.97% and 28.2%
CC(C)(Sc1cc(C(C)(C)C)c(O)c(C(C)(C)C)c1)Sc1cc(C(C)(C)C)c(O)c(C(C)(C)C)c1 | 1.97% and 25.1%
CCn1cc(C(=O)O)c(=O)c2cc(F)c(N3CCNCC3)cc21 | -2.45% and 30%
Nc1nc(N)c2nc(CNc3ccc(C(=O)NC(CCC(=O)O)C(=O)O)cc3)cnc2n1 (stereo unspecified) | 18.5% and 0.109%
Cc1ncc([N+](=O)[O-])n1CCO | 27.3%
Cc1cc(NS(=O)(=O)c2ccc(N)cc2)no1 | 8.63% and 34.6%
